The values below come from PubChem BioAssay (NCI).

Holding throughout (experiment): NCI-60 one-dose screen, 48 h (100 = growth as untreated, 0 = no growth, -100 = all killed)
What all share (details): 10 µM unless noted

Assay [1] deals with SK-MEL-2 melanoma.
For assay [2], the system named is EKVX NSCLC.
Assay [3] relates to SN12C renal.
Assay [4] has as its system UO-31 renal.
For assay [5], the system named is TK-10 renal.
Assay [6] relates to ACHN renal.
Assay [7] has as its system CAKI-1 renal.
Assay [8] relates to A498 renal.
Assay [9] concerns CCRF-CEM leukemia.
Assay [10] has as its system MOLT-4 leukemia.

Structures are written as SMILES. Compounds without any hit were thinned out: in the full panel of roughly 83,000, 20% have a hit.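 A percent growth of 40 corresponds to 60% growth inhibition; 0 means no net growth; -100 means all cells died. Active threshold: below 10.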 Values without a mark were called inactive. Active and inactive are the calls of the source.

Turning to `CCn1cc(C(=O)N/N=C/c2ccc(Br)cc2)c(=O)c2cc(F)c(N3CCNC(C)C3)c(F)c21` (configuration not stated), the growth is 97.7% in assay [1]; 86.9% in assay [2]; 52.2% in [3]; 68.4% in [4]; 99.6% in [5]; 88.8% in assay [6]. In addition, the growth is 68.5% in [7], 98% in assay [8], 29.7% in assay [9] and 22% in assay [10].

As to `Cc1cc(C)cc(Nc2ccc([N+](=O)[O-])c(NCCN3CCOCC3)n2)c1`, the growth is 43.4% in assay [1]; 66% in [2]; 32.2% in assay [3]; 23.1% in assay [4]; 65% in assay [5]; 30.4% in [6]. The growth is 37.4% in assay [7], -0.289% (active) in assay [8], 5.33% (active) in assay [9] and 10.3% in [10].

Regarding `CCN(CC)CCOc1ccc(Nc2ncc3cc(-c4ccc(O)cc4)c(=O)n(C)c3n2)cc1`, the growth was 97.7% in [1]; 74% in assay [2]; 39.9% in assay [3]; 10.5% in assay [4]; 81.2% in assay [5]; 26% in [6]. The growth in [7] is 26.4%; in assay [8], 69.4%; in [9], -8.41% (active); in assay [10] it was 5.99% (active).

Consider `C=C1C(=O)O[C@H]2[C@H]1CC/C(COC(=O)NCCCCCCCCNC(=O)OC/C1=C/CC[C@@]3(C)O[C@H]3[C@H]3OC(=O)C(=C)[C@@H]3CC1)=C\CC[C@@]1(C)O[C@@H]21`, for which the growth in assay [1] was -57.5% (active); in assay [2], -82.4% (active); in assay [3], -68.7% (active); in assay [4] it was -92.4% (active); in assay [5], -97.9% (active); in assay [6] it was -93.2% (active). Moreover, the growth in assay [7] is -90.1% (active); in [8] it was -88.7% (active); in [9], -47.3% (active); in [10], -27.5% (active).

With `COc1ccc(C2=C/C(=C\c3ccc(Cl)cc3)C(=O)N2/N=C/c2ccc(Cl)cc2)cc1`, the growth was 107% in assay [1]; 93.8% in assay [2]; 87.7% in [3]; 79.4% in assay [4]; 87.2% in assay [5]; 98.3% in [6]. The growth in [7] was 90.5%; in [8], 103%; in assay [9] it was 100%; in assay [10], 92%.

`CCN(CCO)CC(C)Nc1ccc([N+](=O)[O-])c2sc3ccccc3c(=O)c12` (configuration not stated): the growth in assay [1] is 36.6%; in assay [2], 25.7%; in assay [3], 28.2%; in assay [4], -15.6% (active); in assay [5], 58.8%; in assay [6], 11.5%. Also, the growth in assay [7] was -3.3% (active); in assay [8] it was 50.6%; in [9], 35.6%; in assay [10], 17.3%.

Consider `Clc1ccc(-c2nc(-c3c[nH]c4ncccc34)cs2)cc1`, for which the growth is 72% [100 µM] in assay [1]; 34.7% [100 µM] in assay [2]; 62.4% [100 µM] in assay [3]; 65.7% [100 µM] in assay [4]; 39.7% [100 µM] in [5]; 66.9% [100 µM] in [6]. The growth in assay [7] was 49.4% [100 µM]; in [8], 47.2% [100 µM]; in [9], 109% [100 µM]; in assay [10], 98.1% [100 µM].

Turning to `O=C(CSc1nnc2sc(Nc3cccc(Cl)c3)nn12)c1ccc(F)cc1`, the growth is 102% in assay [1]; 94.8% in [2]; 98.9% in [3]; 78.8% in [4]; 114% in assay [5]; 96% in assay [6]. The growth is 71.3% in [7], 103% in assay [8], 91.1% in [9] and 71.3% in assay [10].

As for `COc1ccc2c(c1)c(-c1cc(-c3cn(C)c4ccc(OC)cc34)on1)cn2C`, the growth in assay [1] is 118%; in [2], 106%; in [3], 106%; in [4], 80.6%; in [5] it was 126%; in assay [6] it was 89.9%. In addition, the growth in assay [7] was 92.8%; in assay [8], 105%; in assay [9], 91.3%; in assay [10], 86.3%.

For `COc1cc2c3c(c1O)-c1ccccc1[C@@H]1OC(=O)N(CC2)[C@H]31`, the growth in [1] is 97.6%; in assay [2], 104%; in assay [3], 101%; in assay [4] it was 88.5%; in assay [5], 104%; in [6], 106%. For the same compound, the growth is 95.4% in assay [7], 92.9% in [8], 74.1% in assay [9] and 96.8% in assay [10].

As for `O=C(NCc1ccccc1O)c1cccc2ccccc12`, the growth in [1] was 86.4%; in assay [2], 82.1%; in assay [3] it was 64.9%; in assay [4], 51.5%; in assay [5], 98.5%; in [6], 72.4%. Further, the growth in assay [7] is 91.9%; in [8] it was 56%; in assay [9], 101%; in [10], 79%.

On to `S=c1ssnc1-c1cccs1`, for which the growth is 103% in [1]; 104% in assay [2]; 106% in [3]; 99.9% in [4]; 99.5% in assay [5]; 107% in [6]. For the same compound, the growth was 92.1% in assay [7], 23.4% in assay [8], 97.5% in assay [9] and 84.9% in [10].

`COC(=O)/C(CCC=C(C)C)=C1\[C@@H](OC(C)=O)C[C@@]2(C)[C@H]1CC(=O)[C@H]1[C@@]3(C)CCC(N4CCCC4)[C@@H](C)[C@@H]3CC[C@@]12C` (some centres not stated): the growth is 105% in assay [1]; 91.9% in assay [2]; 89% in assay [3]; 70.2% in assay [4]; 102% in assay [5]; 104% in assay [6]. Further, the growth is 106% in assay [7], 105% in assay [8], 78.2% in assay [9] and 9.72% (active) in [10].

Turning to `COc1ccc2cc(-c3cnc4nonc4n3)ccc2c1`, the growth in assay [1] is 52.7%; in [2] it was 16.1%; in assay [3] it was 38.7%; in assay [4] it was 37.7%; in [5], 54.5%; in [6], 50.8%. In addition, the growth in assay [7] was 29.7%; in [8], 60.8%; in assay [9], 8.1% (active); in [10] it was 6.87% (active).

For the compound `Cc1ccccc1OCC(O)COc1ccccc1C`, the growth in assay [1] is 102%; in [2] it was 101%; in assay [3], 83.9%; in assay [4], 78.9%; in [5] it was 120%; in assay [6], 84.4%. Also, the growth in [7] was 80%; in assay [8], 102%; in assay [9], 85.2%; in assay [10], 131%.

For `O=c1nc(Nc2nc3ccccc3s2)[nH]c(=O)c2ccccc12`, the growth was 110% in assay [1]; 95.2% in assay [2]; 98.6% in assay [3]; 89.4% in assay [4]; 119% in assay [5]; 89.8% in assay [6]. Also, the growth in assay [7] is 85.2%; in [8] it was 77.4%; in [9], 106%; in [10], 102%.

As for `COc1cc2cc(NCc3ccc(OC(F)F)cc3)nc(C)c2cc1OC`, the growth in [1] was 79.8%; in assay [2], 75.6%; in assay [3], 62.6%; in [4], 38.6%; in assay [5] it was 54.1%; in assay [6], 69.5%. For the same compound, the growth in assay [7] was 51.5%; in [8], 30.5%; in assay [9], 68.9%; in [10], 63.3%.

As for `CC(C)CCSc1nc(Nc2ccccc2)c(C#N)c(-c2ccccc2)n1`, the growth is 81.4% in assay [1]; 14.7% in assay [2]; 27.1% in [3]; 12.9% in assay [4]; 24.7% in assay [5]; -21.2% (active) in [6]. Further, the growth was 26.8% in assay [7], -8.82% (active) in [8], 54.9% in assay [9] and 80.7% in assay [10].

Take `O=C1CCC(C(=O)NN(c2ccccc2)c2ccccc2)N1` (configuration not stated): the growth in assay [1] was 105%; in assay [2], 102%; in assay [3], 97.8%; in [4], 85.5%; in assay [5], 82.8%; in [6], 103%. Moreover, the growth is 78% in assay [7], 103% in assay [8], 22% in [9] and 50% in [10].

For `N#C/C(=C\c1ccc(-c2ccc(Cl)cc2)o1)c1ccc(Cl)cc1`, the growth in [1] was 96.5%; in assay [2], 49.5%; in assay [3], 30%; in assay [4], -11.6% (active); in assay [5], 14.6%; in assay [6] it was -20.1% (active). Also, the growth was 38.4% in assay [7], 82.5% in [8], 66.6% in assay [9] and 85.6% in assay [10].

Turning to `O=C1/C(=C/c2ccc(C(F)(F)F)cc2)COc2ccc(O)cc21`, the growth in [1] was 99.7%; in assay [2] it was 96.3%; in assay [3], 69.3%; in [4], 44.8%; in [5] it was 99.2%; in assay [6] it was 91.3%. In addition, the growth in [7] is 71.9%; in [8] it was 109%; in [9], 3.29% (active); in assay [10], 4.15% (active).

Turning to `O=C(O)c1cccc(N/C=C/C(=O)c2cc3cc(Br)ccc3oc2=O)c1`, the growth in assay [1] was 119%; in [2], 102%; in assay [3], 94.1%; in assay [4] it was 74.9%; in assay [5], 119%; in [6], 102%. Also, the growth is 86.3% in assay [7], 92.5% in assay [8], 101% in [9] and 113% in assay [10].

As to `O=C1Nc2ccc(F)cc2/C1=C\c1nc(-c2ccccc2F)n2ccccc12`, the growth in assay [1] was 38.3%; in [2] it was 102%; in [3] it was 87.1%; in [4] it was 77.6%; in assay [5] it was 97.5%; in assay [6] it was 8.93% (active). The growth in assay [7] is 68.4%; in assay [8], 111%; in assay [9], 70.8%; in [10], 81.2%.

In the case of `COc1cc(C(=O)c2c(N)ncn2-c2ccccc2)cc(OC)c1OC`, the growth was 104% in assay [1]; 102% in [2]; 88.2% in assay [3]; 81.2% in [4]; 106% in assay [5]; 102% in assay [6]. Moreover, the growth in [7] was 92.3%; in assay [8], 90.2%; in assay [9] it was 92.5%; in assay [10], 109%.

With `Cn1cc(/C=C2/C(=O)Nc3ccccc32)c2ccccc21`, the growth is 101% in [1]; 78.2% in [2]; 85.7% in assay [3]; 57.9% in [4]; 119% in assay [5]; 83.3% in [6]. Besides, the figures for the growth in [7], in assay [9] and in assay [10] were 64.8%, 90% and 82.4%, respectively.

`NNC(=S)N/N=C/c1ccccn1`: the growth was 59.6% in assay [1]; 31.6% in assay [2]; 30% in [3]; 14.7% in assay [4]; 46.9% in assay [5]; 17% in assay [6]. For the same compound, the growth in assay [7] was 14.2%; in [9] it was 12%; in [10] it was 12%.

Turning to `Cn1cc(-c2nn3cc(-c4ccccc4)nc3s2)c2ccccc21`, the growth in assay [1] was 79.6%; in [2], 72.5%; in assay [3], 78.7%; in assay [4], 42.8%; in assay [5], 95.5%; in assay [6], 74.2%. For the same compound, the growth in [7] was 55.3%; in [9], 76.4%; in assay [10] it was 65.3%.
